Bioassay records: PubChem BioAssay, National Center for Advancing Translational Sciences (NCATS)
Giardia FBPA inh = inhibitors of Giardia lamblia fructose-1,6-bisphosphate aldolase | purified Giardia FBPA | Potency, µM (series often up to 59.6 µM), usual class: inhibitors | 290,000 tested, 0.71% active; also: nearly all actives have a fitted effect of over 55% in size
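Giardia FBPA (40 nM reagent) was preincubated 10 min at RT with compound (up to 57.5 uM final), then substrate plus GAPDH/TPI/NAD/arsenate coupling system with diaphorase/resazurin was added; resorufin fluorescence (525/598 nm) was read after 20 min.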
Tb PYK inh = T. brucei pyruvate kinase inhibition; Q57TT1; 410,000 tested, 0.12% active; TbPYK enzyme, Kinase-Glo Plus ATP luminescence, 45 min; Potency, µM (titrated, usually from 76.8 µM), most hits filed as inhibitors; also: nearly all actives have a fitted effect of over 50% in size
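Screened from lowest to highest concentration, compounds were pinned into TbPYK/substrate mixtures, and ADP (130 uM final) was added. Plates sat at room temperature for 45 min prior to Kinase-Glo Plus detection by luminescence.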
Shiga inhibitor = Shiga toxin inhibition; 290,000 tested, 9.2% active; inhibition, % at 38.7 µM; Vero cells, Shiga toxin protein synthesis inhibition reporter; in the data active = inhibition mostly above about 28%, no sharp cut-off; inactive = mostly below about 43%
Sm TGR inh = S. mansoni TGR enzyme inhibition; Q962Y6; purified TGR, DTNB reduction, TNB absorbance 405 nm; Potency, µM (highest dose often 114 µM), actives largely listed as inhibitors; 360,000 tested, 3% active; also: nearly all actives have a fitted effect of over 60% in size
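Kinetic colorimetric format: TGR-catalysed, NADPH-driven DTNB reduction monitored via TNB absorbance. Enzyme dispensed at 20 nM; compound exposure 15 min at room temperature before reaction start.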
CHX counter = affects cycloheximide protein synthesis inhibition readout, counter-screen. cell reporter, cycloheximide protein synthesis inhibition counterscreen. 300,000 tested, 12% active. max response, %. AID 2314; in the data active = max response mostly above about 13%, no sharp cut-off; inactive = mostly below about 14%; also: read at 38.3 µM for the half of the compounds with a filed dose
LmPK inh = LmPK (Leishmania mexicana) enzyme inhibition; Q27686; purified LmPK, Kinase-Glo ATP luminescence, 1 h; Potency, µM (highest dose often 57.5 µM), most hits filed as inhibitors; 290,000 tested, 0.37% active
Target sequence (Q27686 whole entry, looked up): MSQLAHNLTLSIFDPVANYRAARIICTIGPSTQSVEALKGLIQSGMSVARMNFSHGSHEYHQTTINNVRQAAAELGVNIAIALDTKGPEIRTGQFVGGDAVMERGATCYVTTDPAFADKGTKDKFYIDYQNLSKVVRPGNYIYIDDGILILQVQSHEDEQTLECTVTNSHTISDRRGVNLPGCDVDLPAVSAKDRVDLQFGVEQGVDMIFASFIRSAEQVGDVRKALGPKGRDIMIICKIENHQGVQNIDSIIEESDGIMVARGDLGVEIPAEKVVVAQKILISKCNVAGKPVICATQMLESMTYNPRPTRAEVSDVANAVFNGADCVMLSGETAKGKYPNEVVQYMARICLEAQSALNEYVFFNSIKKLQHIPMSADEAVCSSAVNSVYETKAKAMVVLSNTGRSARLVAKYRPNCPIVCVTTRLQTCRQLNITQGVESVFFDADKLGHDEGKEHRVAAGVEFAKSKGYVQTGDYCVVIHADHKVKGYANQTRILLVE
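ATP generated from ADP (0.1 mM) and PEP (0.5 mM) by 0.1 nM LmPK over 1 h at room temperature (pH 7.2 imidazole buffer) was detected by coupled luciferase luminescence. Values were normalized to uninhibited and no-enzyme wells.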
Hits are given with their value; n = inactive; u = inconclusive; x = no result given; + = active, no number; [ ] = remark or other dose. Many of the other results were omitted from the sample, so hits are more common in it than they were. Unless noted, calls follow the shape of the dose curve; as a rule, active = well fitted curve in the direction sought with a large enough effect; inconclusive = small, poorly fitted or top-dose-only effect, or another doubt; inactive = no such curve, though single readings can be large; an effect the other way counts as inactive or inconclusive.

SMILES	Giardia FBPA inh	Tb PYK inh	Shiga inhibitor	Sm TGR inh	CHX counter	LmPK inh
Oc1ccccc1N1CCN(C(=S)NCCc2ccccc2)CC1	n	n	31	n	27	n
Cc1cccc(C(=O)NNC(=O)c2ccc(Cl)cc2)c1O	u	n	79	n	30	n
Clc1ccc(-c2nnsc2SCc2ccccc2)cc1	n	n	49	n	44	n
CCCCN1C(=O)NC(=O)/C(=C/c2cnc(SC)nc2)C1=O	n	u	n	7.08µM	n	n
Fc1cccc(CN2CCN(C(=S)NCCc3ccccc3)CC2)c1	n	n	n	n	n	n
COc1ccc(C2CC(=O)Nc3c2c(=O)[nH]c2nc4ccccc4n32)cc1 (stereo not drawn)	x	n	x	n	x	x
COC(=O)C1(C(=O)OC)C[C@@H]2CON=C2[C@H]1c1ccccc1	n	x	x	x	x	x
S=C(Sc1ccc(Cl)cc1)Sc1ccc(Cl)cc1	n	x	n	2µM	20.9	n
COc1ccc(CNC(=O)C2CCN(S(=O)(=O)N3CCCCC3)CC2)cc1	n	n	n	n	n	n
COC(=O)CCC(=O)Nc1ccc(N=Nc2ccccc2)cc1	n	n	64	n	39	n
O=C(/C=C/c1ccc(Cl)c(Cl)c1)NCCCn1ccnc1	n	n	51	n	25	n
COc1ccccc1S(=O)(=O)Cc1ccc(C(=O)NC(C)c2ccc3c(c2)OCCO3)o1 (stereo not drawn)	n	n	n	40µM	n	n
Cc1cc(-c2nn(-c3ccccc3F)cc2CN2CCCC(C(N)=O)C2)c(C)s1 (stereo not drawn)	n	n	n	n	n	n
NC(=O)c1nn(-c2ccccc2)nc1N	n	n	n	n	18	n
O=C1c2ccccc2C2N1CCCN2C(=O)c1sc2ccccc2c1Cl (stereo not drawn)	x	n	x	x	x	x
O=C(/C=C\c1ccc(O)c(O)c1)O[C@@H]1C[C@](O)(C(=O)O)C[C@@H](O)[C@@H]1O	n	x	x	x	x	x
Cc1ccc(-c2cc(C(=O)N3CC(C)OC(C)C3)c3ccccc3n2)o1 (stereo not drawn)	x	n	x	40µM	x	x
COC(=O)CSc1[nH]c2ccc(Br)cc2c1[N+](=O)[O-]	n	n	n	2.51µM	n	n
Cc1cc(Br)ccc1NC(=O)CSc1c2c(nc3ccccc13)CCC2	x	n	x	n	x	x
COc1ccccc1-c1cc2ccccc2[nH]1	n	n	68.5	n	38.1	n
COc1ccc(CNC(=O)c2ccc3c(c2)N(Cc2cccc(Cl)c2)C(=O)c2ccccc2S3)c(OC)c1	x	n	x	n	x	x
CCc1ccc(C2C(C(=O)Nc3ccc(Cl)cc3)=C(C)Nc3ncnn32)cc1 (stereo not drawn)	x	n	x	n	x	x
CN(C1CCCCC1)S(=O)(=O)c1ccc(F)c(C(=O)Nc2ccc(C(F)(F)F)cc2)c1	x	n	x	n	x	x
COc1ccc(C(=O)Cc2cc3ccccc3oc2=O)cc1	n	n	61	n	28	n
C/C(=N/NC(=O)c1ccc(Br)o1)c1ccncc1	n	n	60	n	74	n
SMILES	Giardia FBPA inh	Tb PYK inh	Shiga inhibitor	Sm TGR inh	CHX counter	LmPK inh
Cc1ccc(OCCCC(=O)Nc2ccccc2C(F)(F)F)cc1	n	n	n	n	n	n
CCOC(=O)/C=C/C(=O)Nc1ccc(S(=O)(=O)Nc2cc(C)on2)cc1	x	n	n	11µM	n	n
O=C(NN=C1CCCCCC1)c1cccs1	n	n	92	n	61	n
C=CCn1c(SCC(=O)NCC2CCCO2)nc2scc(-c3ccc(OC)cc3)c2c1=O (stereo not drawn)	n	n	n	n	n	n
CN(C)S(=O)(=O)c1cccc(C(=O)Nc2ccccc2[N+](=O)[O-])c1	n	n	51.2	n	18.1	n
O=C1C(=C(I)I)c2ccccc2-c2ccccc21	x	n	x	x	x	x
CCN(C(=O)c1cn(-c2cccc(OC)c2)c(=O)c2ccccc12)c1ccccc1C	x	n	x	n	x	x
O=C(c1cc(-c2ccccc2)nc2ccccc12)N1CCN(c2ccccc2O)CC1	x	n	46	n	15	n
CCOc1ccc2nc(NC(=O)c3cccn(Cc4ccc(Cl)cc4)c3=O)sc2c1	x	n	x	n	x	x
CCOc1ccc(N(C(=O)c2ccc(Cl)cc2)S(=O)(=O)c2ccc3c(c2)n(C)c(=O)n3C)cc1	x	n	x	n	x	x
CC(C)Oc1ccc(C(=O)Nc2ccc3oc(-c4ccncc4)nc3c2)cc1	x	n	x	n	x	x
N#Cc1ccc(C(=O)Nc2ccc(Cl)c(-c3nc4cc(Cl)ccc4o3)c2)c(F)c1	x	n	x	n	x	x
O=C(CN1C(=O)NC(Cc2ccccc2)C1=O)Nc1ccccc1F (stereo not drawn)	x	n	x	n	x	x
COc1cc(-c2nc(Cc3ccccc3Cl)no2)cc(OC)c1OC	n	n	n	n	n	n
O=C(O)CSC1CC(=O)N(c2ccc(Br)cc2)C1=O (stereo not drawn)	n	n	n	45µM	n	n
CN1C[C@@H]2[C@@H]3C(=O)N(C)C(=O)[C@@H]3[C@](C)(C1=O)N2C(=O)c1ccc(C(F)(F)F)cc1	x	n	x	x	x	x
CCc1ccc(Nc2ncccc2C#N)cc1	n	n	n	n	28.2	n
O=C(Cc1ccccc1)Nc1sc2c(c1C(=O)Nc1ccc(Br)cc1)CCCC2	x	n	n	n	n	x
Fc1ccc(-c2cnc[nH]2)cc1	n	n	n	n	23	n
O=C(NC1CC1)c1sc2cc(F)ccc2c1Cl	x	n	x	n	x	x
COc1ccc(-c2cc(C(=O)N3CCCc4ccccc43)no2)cc1OC	n	n	n	n	n	n
COCC(=O)Nc1ccc([N+](=O)[O-])cc1C	n	n	n	n	n	n
COc1cc(NC(=O)c2cccs2)ccc1NC(=O)c1ccco1	n	n	127	n	40	n
O=C(Nc1ccncc1)Nc1ccc(Cl)cc1	n	n	n	n	32.8	n
N#Cc1nc(COc2cccc(Cl)c2)oc1NCCc1ccccc1	x	n	x	n	x	x
SMILES	Giardia FBPA inh	Tb PYK inh	Shiga inhibitor	Sm TGR inh	CHX counter	LmPK inh
Cc1ccc(/C=C/C(=O)c2ccc(C)cc2)cc1	n	n	83.3	n	68.1	n
CCCNC(=O)c1nn2cc(Br)cnc2c1Br	n	n	n	n	n	n
Cc1ccc(SCc2nc3ncccn3c2Br)cc1	n	n	n	n	28	n
O=C(NCc1ccc(Cl)cc1)c1cc(-c2ccco2)on1	n	n	n	n	n	n
CC(=O)c1ccc(NC(=O)CSc2nnc3ccc(-c4ccc(Cl)cc4)nn23)cc1	x	n	x	n	x	x
COc1cccc(NC(=O)c2ccc3c(c2)N(C)CCS3)c1	u	n	29	n	33	u
CCCOc1ccc(NC(=O)C2CC(=O)N/C(=N/N=C(C)/C=C/c3ccc(N(C)C)cc3)S2)cc1 (stereo not drawn)	n	n	82	n	40	n
